Each structure is given as a SMILES string. Active and inactive are the calls of the source.

The subject of assay [1] is XIP peptide (Xip251-270) binding. The assay is described as follows: small-molecule binders of XIP peptide, primary screen, biochemical, small-molecule microarray, fluorescence 635/667 nm, 0.1 µg/mL protein (AID 1182). The note with it: fluorescent protein binding, 635 nm, higher = more signal, called active from +8 up or from −8 down.
Assay [2] has as its system XIP peptide (Xip251-270). The assay is described as follows: small-molecule binders of XIP peptide, primary screen, biochemical, small-molecule microarray, fluorescence 635/667 nm, 0.5 µg/mL protein (AID 1183). The note with it: small-molecule microarray binding, fluorescence 635 nm; higher = more signal.
The nature of assay [3]: Plasmodium falciparum growth inhibition, primary screen, strain 3D7, DAPI fluorescence, 100 nL (AID 1184).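 Also: parasites grown inside human red blood cells in medium with human serum.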 The conditions noted are these: P. falciparum 3D7 growth, 3 d, higher = more signal.
Assay [4] deals with Homeobox protein Hox-A13 (Mus musculus) (UniProt Q62424). The assay is described as follows: inhibitors of HoxA13-DNA binding, primary screen, biochemical, fluorescence polarization, labeled oligonucleotide (AID 1185). The conditions noted are these: 15 min, higher = more signal, called active from +8 up or from −8 down.
Sequence of Homeobox protein Hox-A13 (Mus musculus) (Q62424 whole entry, looked up): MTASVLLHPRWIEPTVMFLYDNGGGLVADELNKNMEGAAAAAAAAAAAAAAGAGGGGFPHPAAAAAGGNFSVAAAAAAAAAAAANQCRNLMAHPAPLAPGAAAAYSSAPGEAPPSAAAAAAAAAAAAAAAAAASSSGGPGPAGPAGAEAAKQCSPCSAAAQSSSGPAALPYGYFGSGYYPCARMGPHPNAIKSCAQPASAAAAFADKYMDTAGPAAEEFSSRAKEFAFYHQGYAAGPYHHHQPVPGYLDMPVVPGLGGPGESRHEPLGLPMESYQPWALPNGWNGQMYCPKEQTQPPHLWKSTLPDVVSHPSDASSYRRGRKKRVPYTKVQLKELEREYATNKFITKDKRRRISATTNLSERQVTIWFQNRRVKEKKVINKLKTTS

For `O=C1C[C@H](c2ccccc2)[C@H](c2ccc(Br)cc2)O1`, the composite z-score in assay [1] is -0.112 (inactive); in assay [2] it was -0.0581. Moreover, the z-score in assay [3] was 0.467; in assay [4] it was -0.403 (inactive).

For the molecule `CC(=O)OC[C@H]1O[C@@H](ON=C2[C@H]3CCn4c(=O)n(-c5ccccc5)c(=O)n4[C@H]3[C@H](O)[C@@H]3O[C@H]23)[C@H](OC(C)=O)[C@@H](OC(C)=O)[C@@H]1OC(C)=O`, the composite z-score in assay [1] was -0.455 (inactive); in assay [2] it was 0.292. For the same molecule, the z-score in assay [3] is -0.541; in assay [4], -4.07 (inactive).

For the molecule `Cc1cc2c(nc1C)CCCCN2CC(O)CN1CCCc2nc(-c3ccc(Br)cc3)ccc21` (stereo not drawn), the results for the composite z-score in assay [1] and in assay [2] were -0.0362 (inactive) and 0.0985, respectively. Moreover, the z-score is 0.528 in assay [3] and -4.77 (inactive) in assay [4].

Consider `CC(=O)OC[C@H]1O[C@H](CC=NOC(C)CN2CCCCc3nc(C)c(C)cc32)C=C[C@@H]1OC(C)=O` (stereo partly drawn), for which the composite z-score is 0.231 (inactive) in assay [1] and 0.646 in assay [2]. Moreover, the values for the z-score in assay [3] and in assay [4] were -0.445 and -3.74 (inactive), respectively.

As for `CC(=O)OC[C@H]1O[C@H](C#CCC2CCCCC2)C=C[C@@H]1OC(C)=O`, the results for the composite z-score in assay [1] and in assay [2] were 0.525 (inactive) and 0.392, respectively. Also, the z-score in assay [3] was 0.951; in assay [4], -5.27 (inactive).

For `CC(=O)OC[C@H]1O[C@H](CC=NOC(C)CN2CCCc3nc(C)c(C)cc32)C=C[C@@H]1OC(C)=O` (stereo partly drawn), the composite z-score in assay [1] is 1.29 (inactive); in assay [2], 0.618. Also, the z-score in assay [3] is -0.224; in assay [4], -6.1 (inactive).

In the case of `CCOC(=O)[C@H](Cc1ccccc1)NC(=O)CCC1CC(OC(=O)NCCc2ccc(F)cc2)CC2(CCCC(COC(=O)NCCOc3ccccc3)O2)O1` (stereo partly drawn), the composite z-score in assay [1] was -0.337 (inactive); in assay [2], 0.401. The z-score was -1.7 in assay [3] and -2.88 (inactive) in assay [4].

For the molecule `CON=C[C@@H](OC)[C@H](C)C=CCC(=O)OC`, the composite z-score is -1.44 (inactive) in assay [1] and -0.499 in assay [2]. The z-score is -0.166 in assay [3] and -0.326 (inactive) in assay [4].

As for `O=C1[C@H]2[C@H]3[C@H](O)[C@H](O)CC(=NOC[C@@H](O)COCc4ccco4)[C@@H]3CC[C@H]2C(=O)N1Cc1ccccc1`, the figures for the composite z-score in assay [1] and in assay [2] were 0.41 (inactive) and 0.64, respectively. Besides, the values for the z-score in assay [3] and in assay [4] were -0.986 and -2.98 (inactive), respectively.

For the molecule `C=CC[C@@H]1C=C[C@H](ON=C(C)CCN2CCCCc3nc(C)c(C)cc32)[C@@H](CO)O1`, the composite z-score in assay [1] was -0.167 (inactive); in assay [2], 0.143. Besides, the values for the z-score in assay [3] and in assay [4] were -0.784 and -4.55 (inactive), respectively.

On to `CC(C)=CCCC(C)=CCON=C1[C@H]2CCn3c(=O)n(-c4ccccc4)c(=O)n3[C@H]2[C@H](O)[C@@H]2O[C@H]12`, for which the composite z-score was 0.246 (inactive) in assay [1] and 0.598 in assay [2]. The z-score in assay [3] was -2.23; in assay [4] it was -4.57 (inactive).

With `CCOC(=O)CCN1C(=O)[C@H]2[C@H]3[C@H](O)[C@H](O)CC(=NNC(=O)OCc4ccccc4)[C@H]3CC[C@H]2C1=O`, the composite z-score in assay [1] is 0.0983 (inactive); in assay [2], -0.0907. Also, the z-score in assay [3] is -0.873; in assay [4], -3.59 (inactive).
